Measles CPE: compounds protecting cells from measles virus cytopathic effect, primary screen, measles RdRp inhibitor project, single point, MLSMR library, absorbance | Measles virus-infected cells, CPE protection | protection (pct of control), % at 4 µM | 1.5% of 140,000 active; in the data active means protection mostly above about 24%, no sharp cut-off; inactive means mostly below about 26%
HSV replic up: enhancers of HSV replication in host cells, fold increase, host cell viability | maximum fold increase | 0.005% of 220,000 active | AID 1956, 2009 | HSV replication augmentation in cells; in the data active means maximum fold increase above about 1.5; inconclusive means no clear call, values can overlap the other calls; tested in PC3 cells
ROMK mod: ROMK potassium channel modulators, primary screen, cell-based, thallium flux, MLSMR library. B-score at 10 µM. ATP-sensitive inward rectifier potassium channel 1 (Homo sapiens), P48048. 2% of 130,000 active. Tet-inducible ROMK, thallium flux fluorescence; actives lie on both sides. AID 1918, 2009;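 active means signal ratio slope over the read window, or its plate-corrected B-score, at least 3 SD from the plate mean, either direction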;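 further: B-score of the F/F0 ratio slope over 7 to 12 s after thallium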
Target sequence (P48048 whole entry, looked up): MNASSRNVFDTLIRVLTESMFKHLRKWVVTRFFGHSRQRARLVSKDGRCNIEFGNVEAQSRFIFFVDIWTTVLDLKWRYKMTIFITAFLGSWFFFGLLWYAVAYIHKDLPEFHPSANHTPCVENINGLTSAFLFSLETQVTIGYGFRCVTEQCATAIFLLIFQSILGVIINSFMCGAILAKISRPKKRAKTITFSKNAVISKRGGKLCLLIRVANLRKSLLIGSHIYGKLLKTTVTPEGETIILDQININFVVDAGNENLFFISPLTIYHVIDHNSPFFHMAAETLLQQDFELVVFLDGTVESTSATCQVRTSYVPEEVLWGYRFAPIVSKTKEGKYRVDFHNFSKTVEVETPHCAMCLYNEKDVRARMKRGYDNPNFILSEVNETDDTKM
KCC2 mod: KCC2 cotransporter modulators, thallium flux, primary screen, cell-based, HEK293 KCC2, FluoZin-2 fluorescence, MLSMR | KCC2 cells, thallium flux FluoZin-2 fluorescence | 2.2% of 190,000 active | Solute carrier family 12 member 5 (Homo sapiens), Q9H2X9 | B-score of Tl+ flux slope (higher = more flux/activation; lower = inhibition) at 10 µM | AID 1456, 2008;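 active means thallium flux slope and its plate-corrected score both differing from the plate sample mean at a set confidence after two filtering rounds, in either direction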;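 further: slope of fluorescence scaled to starting intensity during 10 to 20 s after thallium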
Arbovirus anti: antivirals against arbovirus infection, primary screen, cell-based, full library, 10K replicate subset | arbovirus infection cell-based antiviral screen | 0.37% of 200,000 active | AID 1251, 2008 | inhibition, % at 10 µM; in the data active means inhibition above about 30%
KCC2 secondary: KCC2 modulators in sodium-free buffer, confirmation, cell-based, HEK293 KCC2, thallium flux, secondary assay | normalised thallium flux (F/F0 slope) at 10 µM | FluoZin2 fluorescence; stronger effect = higher value | shares compounds with KCC2 mod | 15% of 3,700 active | AID 1713, 2009;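 active means thallium flux slope above the same plate's solvent-only control mean plus 3 SD; inconclusive means the two replicate wells disagree; inactive means no significant difference from solvent-only control wells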
KCC2 bumet counter: thallium flux persisting under bumetanide in KCC2 cells, confirmation, counter-screen for KCC2 modulator project, cell-based, HEK293 KCC2, FluoZin2, secondary assay 3; shares compounds with KCC2 mod; 49% of 3,700 active; normalized thallium flux at 10 µM; AID 1714, 2009; HEK293-KCC2 + bumetanide/ouabain; stronger effect = higher value;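 active means thallium entry rate above the same plate's blocked-transporter control wells by more than 3 SD; inconclusive means the two repeat wells disagree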;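 further: raw slope of fluorescence over initial fluorescence between 10 and 20 s after thallium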
KCC2 secondary2: KCC2 modulators without ouabain present, confirmation, cell-based, HEK293 KCC2, thallium flux, FluoZin2, secondary assay 2; shares compounds with KCC2 mod; thallium flux FluoZin2 fluorescence; actives lie on both sides; F/F0 rise rate, 10–20 s post-thallium; normalized thallium flux at 10 µM; 23% of 3,700 active; AID 1715, 2009;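 active means thallium flux slope more than 3 SD above or below the plate's solvent-only control mean, mostly below; inconclusive means the two repeat wells disagreed; inactive means no significant shift from solvent-only controls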
HEK293 Tl flux: thallium flux modulation in parental HEK cells, confirmation, counter-screen for KCC2 modulator project, cell-based, counterscreen 1 | shares compounds with KCC2 mod | HEK293 parental cells, thallium flux FluoZin2, ouabain; baseline-ratio fluorescence slope, 10–20 s after thallium | thallium flux rate (normalised fluorescence) at 10 µM | 46% of 3,700 active;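 active means thallium flux rate significantly above the same plate's solvent-only control wells, beyond their mean plus 3 SD; inconclusive means the two replicate wells gave conflicting results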
KCC2 ouabain: KCC2 inhibitors and activators, ouabain retest, confirmation, HEK-KCC2 cells; raw Tl+ flux slope (below DMSO = inhibition, above = activation) at 10 µM; shares compounds with KCC2 mod; 48% of 3,700 active; HEK293-KCC2, thallium flux FluoZin2 fluorescence; bidirectional: low = inhibitor, high = activator;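 active means thallium flux slope beyond 3 SD from same-plate DMSO control mean in most replicates, usually higher, sometimes lower; inconclusive means repeat tests gave conflicting results; inactive means no significant difference from controls in most replicates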;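 further: slope of initial-normalized fluorescence between seconds 10 and 20 after thallium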
HEK293 Tl flux2: native HEK Tl+ uptake effects, second counter-screen – HEK cells, counterscreen 2, counter-screen for KCC2 modulator project, confirmation; shares compounds with KCC2 mod; HEK293 parental, thallium flux FluoZin-2 fluorescence slope; thallium flux slope at 10 µM; 33% of 3,700 active; AID 1718, 2009;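 active means thallium flux slope above the same plate's solvent-control mean plus 3 SD in both duplicate wells; inconclusive means duplicate wells that disagreed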;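 further: run without ouabain in cells lacking the KCC2 cotransporter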
Of the large screens only hits and unclear results are named; the others gave an inactive call (follow-up assays come after a bar, where shown). In the library only some 4% were active in any assay of this set; here they are far more common.

Cc1cccc(NC(=O)c2csnn2)n1	none (no result: Measles CPE)
CCOC(=O)c1sc2nc(C)nc(NCc3cccnc3)c2c1C	none (no result: Measles CPE)
O=C1/C(=C/c2ccccc2O)SC(=S)N1Cc1cccnc1	KCC2 mod 10.1 (no result: ROMK mod) | KCC2 secondary inactive | KCC2 bumet counter 0.0173 | KCC2 secondary2 inconclusive | HEK293 Tl flux 0.0245 | KCC2 ouabain 0.0273 | HEK293 Tl flux2 0.0231
COc1ccc(CCNC(=O)COc2ccc(S(=O)(=O)NC3CCCCC3)cc2Cl)cc1	none (no result: ROMK mod, KCC2 mod)
O=C(O)CCc1ncc(C(F)(F)F)cc1Cl	none (no result: ROMK mod)
CCOC(=O)c1cn(CC)c2cc(N3CCSCC3)c(F)cc2c1=O	KCC2 mod 8.04 | KCC2 secondary inactive | KCC2 bumet counter inactive | KCC2 secondary2 inactive | HEK293 Tl flux inactive | KCC2 ouabain inactive | HEK293 Tl flux2 inactive
CCCCOc1cccc(C(=O)NC(=S)Nc2cccc(C(F)(F)F)c2)c1	KCC2 mod 6.5 (no result: ROMK mod) | KCC2 secondary inactive | KCC2 bumet counter 0.016 | KCC2 secondary2 inconclusive | HEK293 Tl flux 0.02 | KCC2 ouabain 0.027 | HEK293 Tl flux2 0.016
CCOC(=O)N1CCN(C(=O)c2ccc3c(=O)n(-c4ccc(OC)cc4)c(=S)[nH]c3c2)CC1	KCC2 mod -3.6 (no result: ROMK mod) | KCC2 secondary inactive | KCC2 bumet counter inactive | KCC2 secondary2 inactive | HEK293 Tl flux inconclusive | KCC2 ouabain inactive | HEK293 Tl flux2 inactive
C/C(=N\NC(=O)c1c(Br)cnn1C)c1ccc(NC(=O)c2ccc(F)cc2)cc1	none (no result: Measles CPE)
COc1ccc(N2CCN(C(=O)CN(c3ccccc3)S(C)(=O)=O)CC2)cc1	none (no result: ROMK mod)
Cc1ccc(C(=O)Nc2cccc(C(=O)N3CCOCC3)c2)cc1	none (no result: ROMK mod, KCC2 mod)
O=C(NC(=S)NNC(=O)[C@H]1C[C@@H]1c1ccccc1)c1ccc(F)cc1	KCC2 mod 20 (no result: Measles CPE, ROMK mod, Arbovirus anti) | KCC2 secondary inactive | KCC2 bumet counter 0.02 | KCC2 secondary2 inactive | HEK293 Tl flux 0.02 | KCC2 ouabain 0.03 | HEK293 Tl flux2 0.021
CN(C)CCCNC(=O)/C(=N\O)c1ccccc1	none (no result: ROMK mod, KCC2 mod)
COC(=O)c1ccc(C2c3c(oc4ccccc4c3=O)C(=O)N2CCCN2CCOCC2)cc1 (centres undefined)	KCC2 mod -4.5 (no result: HSV replic up, ROMK mod) | KCC2 secondary inactive | KCC2 bumet counter 0.0061 | KCC2 secondary2 inactive | HEK293 Tl flux inactive | KCC2 ouabain inactive | HEK293 Tl flux2 inactive
C=CCNC(=O)c1c(CSc2ccc(Cl)cc2)noc1C(=O)NCc1ccccc1	none (no result: Measles CPE, ROMK mod, KCC2 mod, Arbovirus anti)
Cn1c(CNc2cccc(C(F)(F)F)c2)n[nH]c1=S	KCC2 mod -4 (no result: Measles CPE) | KCC2 secondary inactive | KCC2 bumet counter inactive | KCC2 secondary2 0.025 | HEK293 Tl flux inactive | KCC2 ouabain inconclusive | HEK293 Tl flux2 inactive
O=C(Nc1nnc(-c2cccc(F)c2)s1)Nc1ccccc1F	KCC2 mod 3.8 (no result: Measles CPE) | KCC2 secondary inactive | KCC2 bumet counter inactive | KCC2 secondary2 inactive | HEK293 Tl flux inactive | KCC2 ouabain inactive | HEK293 Tl flux2 inactive
CCCCn1nnnc1NCc1cc(OC)c(OC)cc1OC	KCC2 mod 4.89 (no result: ROMK mod) | KCC2 secondary inactive | KCC2 bumet counter inactive | KCC2 secondary2 inactive | HEK293 Tl flux inactive | KCC2 ouabain inactive | HEK293 Tl flux2 inactive
Cc1ccc(N2C(=O)C3Sc4[nH]c(=O)sc4C(c4ccccc4)C3C2=O)cc1 (centres undefined)	KCC2 mod -10 (no result: ROMK mod) | KCC2 secondary inactive | KCC2 bumet counter 0.011 | KCC2 secondary2 0.023 | HEK293 Tl flux 0.01 | KCC2 ouabain 0.0098 | HEK293 Tl flux2 inactive
O=[N+]([O-])c1cccc(-c2nc3ccccc3s/c2=N/O)c1	none (no result: Measles CPE, ROMK mod, Arbovirus anti)
CN(CCCNC(=O)CSc1cc(=O)n(C)c2ccc(Cl)cc12)Cc1ccccc1	none (no result: Measles CPE, ROMK mod)
Clc1ccccc1OCc1nnc(-c2ccccc2Br)o1	none (no result: ROMK mod)
O=C(NCc1ccc(Cl)cc1)c1n[nH]c([N+](=O)[O-])c1Cl	KCC2 mod -3.79 (no result: Measles CPE) | KCC2 secondary inactive | KCC2 bumet counter 0.00566 | KCC2 secondary2 inconclusive | HEK293 Tl flux inconclusive | KCC2 ouabain inactive | HEK293 Tl flux2 inactive
FC(F)Sc1nc2ccccc2[nH]1	KCC2 mod 50 (no result: Measles CPE, Arbovirus anti) | KCC2 secondary 0.026 | KCC2 bumet counter 0.11 | KCC2 secondary2 0.048 | HEK293 Tl flux 0.05 | KCC2 ouabain 0.051 | HEK293 Tl flux2 0.024
CCOc1nc(-c2ccncc2)nc2ccccc12	none | KCC2 secondary inactive | KCC2 bumet counter inactive | KCC2 secondary2 inconclusive | HEK293 Tl flux inactive | KCC2 ouabain inactive | HEK293 Tl flux2 inactive
COc1cccc(C2C=C(c3cccs3)Nc3ncnn32)c1OC (centres undefined)	none (no result: ROMK mod)
COc1ccc(CSCCc2n[nH]c(=S)n2-c2ccccc2)cc1C	KCC2 mod 54.8 (no result: Measles CPE, ROMK mod) | KCC2 secondary inactive | KCC2 bumet counter 0.0294 | KCC2 secondary2 inactive | HEK293 Tl flux 0.0234 | KCC2 ouabain inactive | HEK293 Tl flux2 inactive
Cc1cc(Cl)ccc1Oc1ccc(C(N)=O)cc1[N+](=O)[O-]	none
O=C(C1CCCN(S(=O)(=O)c2cccc3nsnc23)C1)N1CCc2ccccc21 (centres undefined)	none (no result: HSV replic up, KCC2 mod) | KCC2 secondary inactive | KCC2 bumet counter inactive | KCC2 secondary2 inactive | HEK293 Tl flux inconclusive | KCC2 ouabain inactive | HEK293 Tl flux2 inactive
COc1cc(NC(=O)c2cccc(Cl)c2)c(OC)cc1NC(=O)CN1CCCCC1	none (no result: Measles CPE)
Cc1ccc(C(=O)Nn2c(O)c(C=C3N=c4ccccc4=N3)sc2=S)cc1	none (no result: ROMK mod, KCC2 mod)
COC(=O)c1ccccc1NC(=O)C(=O)NCc1ccncc1	none (no result: Measles CPE)

Bioassay records: PubChem BioAssay, several laboratories
